These results are taken from publication PMC7862700, “An all-to-all approach to the identification of sequence-specific readers for epigenetic DNA modifications on cytosine”.

Common to all, as to assay: DAPPL (digital affinity profiling via proximity ligation, sequencing); 10 mM Tris-HCl pH 7.5, 50 mM NaCl, 1 mM DTT, 4% glycerol, room temperature, 30 min; GST-TFs on glutathione beads, 16-mer random dsDNA library, 0.1% formaldehyde crosslink after washing; high values mean tight binding
In assay [1] the target is SPI1 (Homo sapiens, UniProt P17947 1-270). The conditions noted are these: protein: recombinant; tags: N-terminal GST; dsDNA, one strand shown. The procedure, abridged: (§1)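 Human transcription factors were made in yeast as GST fusions, captured on glutathione beads and barcoded with DNA. With a tag-only sample included, the pool was incubated with 200 nmole of a random double-stranded 16-mer DNA library in Tris/NaCl/DTT/glycerol buffer at room temperature for 30 min, then crosslinked with 0.1% formaldehyde after washing, ligated by proximity, amplified and sequenced. For binding signal, each hexamer's read frequency for a factor is divided by its frequency for the tag-only sample.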

Assay [2] concerns the target HSF1 (Homo sapiens, UniProt Q00613 1-529). The conditions noted are these: protein: recombinant; tags: N-terminal GST; chain copies: 3; dsDNA, one strand shown. The procedure, abridged:
as §1

Assay [3] addresses T1, SPIC (Homo sapiens, UniProt Q8N5J4 1-248).
T1 sequence: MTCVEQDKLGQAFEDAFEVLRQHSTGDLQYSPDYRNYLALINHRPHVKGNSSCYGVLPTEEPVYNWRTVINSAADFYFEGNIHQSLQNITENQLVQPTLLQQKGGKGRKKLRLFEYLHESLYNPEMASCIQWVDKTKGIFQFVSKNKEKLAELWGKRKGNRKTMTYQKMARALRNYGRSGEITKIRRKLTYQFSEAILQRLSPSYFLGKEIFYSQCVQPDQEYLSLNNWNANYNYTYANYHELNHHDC
The conditions noted are these: protein: recombinant; tags: N-terminal GST; dsDNA, one strand shown. The procedure, abridged:
as §1

Assay [4] has as its target T2, ELK4 (Homo sapiens, UniProt P28324-2 1-405).
T2 sequence: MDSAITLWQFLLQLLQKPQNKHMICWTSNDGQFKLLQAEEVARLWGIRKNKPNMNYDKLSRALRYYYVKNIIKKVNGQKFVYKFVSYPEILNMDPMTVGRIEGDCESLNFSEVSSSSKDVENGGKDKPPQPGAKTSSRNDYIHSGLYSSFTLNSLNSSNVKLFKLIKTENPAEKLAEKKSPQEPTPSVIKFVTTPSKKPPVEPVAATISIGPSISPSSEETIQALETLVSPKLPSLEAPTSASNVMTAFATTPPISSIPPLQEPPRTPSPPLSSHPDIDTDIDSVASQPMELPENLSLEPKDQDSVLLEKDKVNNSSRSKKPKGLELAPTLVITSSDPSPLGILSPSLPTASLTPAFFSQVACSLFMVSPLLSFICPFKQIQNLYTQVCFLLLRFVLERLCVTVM
The conditions noted are these: protein: recombinant; tags: N-terminal GST; dsDNA, one strand shown. A digest of the protocol: as §1

Assay [5] deals with T3, ETV3 (Homo sapiens, UniProt P41162-2 1-143).
T3 sequence: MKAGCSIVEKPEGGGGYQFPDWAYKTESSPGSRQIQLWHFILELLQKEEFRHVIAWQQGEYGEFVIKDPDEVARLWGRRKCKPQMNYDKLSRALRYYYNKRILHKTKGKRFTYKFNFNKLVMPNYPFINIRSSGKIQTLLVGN
Conditions: protein: recombinant; tags: N-terminal GST; dsDNA, one strand shown. A digest of the protocol:
as §1

Assay [6] deals with T4, ELK1 (Homo sapiens, UniProt P19419 1-428).
T4 sequence: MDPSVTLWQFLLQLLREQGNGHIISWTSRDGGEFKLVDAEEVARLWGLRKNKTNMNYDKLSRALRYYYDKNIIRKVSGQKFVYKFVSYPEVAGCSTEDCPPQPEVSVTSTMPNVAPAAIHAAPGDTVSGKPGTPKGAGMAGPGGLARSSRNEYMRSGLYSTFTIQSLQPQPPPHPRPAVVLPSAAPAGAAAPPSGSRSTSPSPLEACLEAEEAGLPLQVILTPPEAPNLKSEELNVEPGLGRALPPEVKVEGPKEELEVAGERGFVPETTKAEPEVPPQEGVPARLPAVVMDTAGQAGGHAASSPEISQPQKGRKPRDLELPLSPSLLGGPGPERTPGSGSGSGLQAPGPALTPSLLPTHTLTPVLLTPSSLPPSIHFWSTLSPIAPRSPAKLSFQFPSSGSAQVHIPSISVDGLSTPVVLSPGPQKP
The conditions noted are these: protein: recombinant; tags: N-terminal GST; dsDNA, one strand shown. A digest of the protocol: as §1

For assay [7], the target named is ELF1 (Homo sapiens, UniProt P32519 1-619). The conditions noted are these: protein: recombinant; tags: N-terminal GST; dsDNA, one strand shown. A digest of the protocol:
as §1

The target in assay [8] is SPIB (Homo sapiens, UniProt Q01892 1-262). Conditions: protein: recombinant; tags: N-terminal GST; dsDNA, one strand shown. A digest of the protocol:
as §1

Assay [9] addresses T5, ELK3 (Homo sapiens, UniProt P41970 1-407).
T5 sequence: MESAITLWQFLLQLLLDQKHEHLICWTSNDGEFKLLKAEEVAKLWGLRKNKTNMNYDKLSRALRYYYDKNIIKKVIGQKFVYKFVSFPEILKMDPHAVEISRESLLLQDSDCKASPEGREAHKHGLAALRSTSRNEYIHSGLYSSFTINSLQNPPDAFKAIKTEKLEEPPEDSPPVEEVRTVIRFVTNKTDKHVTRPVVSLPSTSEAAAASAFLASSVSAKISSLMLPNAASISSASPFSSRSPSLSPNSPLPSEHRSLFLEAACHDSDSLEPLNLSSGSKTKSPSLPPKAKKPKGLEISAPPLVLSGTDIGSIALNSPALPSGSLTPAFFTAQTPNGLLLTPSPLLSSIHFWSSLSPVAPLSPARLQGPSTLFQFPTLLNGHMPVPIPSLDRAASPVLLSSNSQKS
Conditions: protein: recombinant; tags: N-terminal GST; dsDNA, one strand shown. A digest of the protocol: as §1

Assay [10] has as its target ELF4 (Homo sapiens, UniProt Q99607 1-663). The conditions noted are these: protein: recombinant; tags: N-terminal GST; dsDNA, one strand shown. A digest of the protocol: as §1
Assay [11] has as its target T6, ETV2 (Homo sapiens, UniProt O00321 1-342).
T6 sequence: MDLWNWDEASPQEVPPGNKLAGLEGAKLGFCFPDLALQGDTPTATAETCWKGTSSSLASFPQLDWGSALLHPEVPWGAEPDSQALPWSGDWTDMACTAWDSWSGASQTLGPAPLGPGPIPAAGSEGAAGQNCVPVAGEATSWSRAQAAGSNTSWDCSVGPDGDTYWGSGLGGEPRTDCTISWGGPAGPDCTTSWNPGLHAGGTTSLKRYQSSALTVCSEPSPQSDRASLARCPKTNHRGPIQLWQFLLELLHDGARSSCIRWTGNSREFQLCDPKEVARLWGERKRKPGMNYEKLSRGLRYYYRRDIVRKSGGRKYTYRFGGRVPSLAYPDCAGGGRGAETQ
The conditions noted are these: protein: recombinant; tags: N-terminal GST; dsDNA, one strand shown. The procedure, abridged: as §1

The target of assay [12] is T7, ELF3 (Homo sapiens, UniProt P78545 1-371).
T7 sequence: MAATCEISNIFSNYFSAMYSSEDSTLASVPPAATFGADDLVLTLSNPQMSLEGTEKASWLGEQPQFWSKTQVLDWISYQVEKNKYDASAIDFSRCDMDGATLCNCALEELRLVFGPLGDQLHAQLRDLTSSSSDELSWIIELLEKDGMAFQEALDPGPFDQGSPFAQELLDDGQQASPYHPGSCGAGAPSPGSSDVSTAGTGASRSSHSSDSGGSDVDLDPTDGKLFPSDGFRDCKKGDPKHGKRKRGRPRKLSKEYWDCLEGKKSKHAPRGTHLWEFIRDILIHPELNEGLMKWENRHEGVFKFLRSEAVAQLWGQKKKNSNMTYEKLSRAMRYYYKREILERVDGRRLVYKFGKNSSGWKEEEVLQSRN
The conditions noted are these: protein: recombinant; tags: N-terminal GST; dsDNA, one strand shown. The procedure, abridged: as §1

The target of assay [13] is T8, ERF (Homo sapiens, UniProt P50548 1-548).
T8 sequence: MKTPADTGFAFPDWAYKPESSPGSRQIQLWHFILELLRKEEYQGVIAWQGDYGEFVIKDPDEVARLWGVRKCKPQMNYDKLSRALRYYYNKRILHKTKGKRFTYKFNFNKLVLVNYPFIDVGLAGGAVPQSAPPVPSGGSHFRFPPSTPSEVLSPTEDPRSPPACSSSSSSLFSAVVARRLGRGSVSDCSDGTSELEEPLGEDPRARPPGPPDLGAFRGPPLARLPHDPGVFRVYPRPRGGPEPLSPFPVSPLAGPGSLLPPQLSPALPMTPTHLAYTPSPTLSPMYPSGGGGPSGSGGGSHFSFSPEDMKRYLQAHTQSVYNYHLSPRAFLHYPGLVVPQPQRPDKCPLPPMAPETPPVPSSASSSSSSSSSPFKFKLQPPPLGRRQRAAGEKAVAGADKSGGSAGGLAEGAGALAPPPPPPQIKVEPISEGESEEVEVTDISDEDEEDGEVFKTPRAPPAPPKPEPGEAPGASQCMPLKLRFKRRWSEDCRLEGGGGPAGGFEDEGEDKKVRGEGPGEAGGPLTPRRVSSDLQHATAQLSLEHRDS
The conditions noted are these: protein: recombinant; tags: N-terminal GST; dsDNA, one strand shown. A digest of the protocol:
as §1

In assay [14] the target is T9, ETV3L (Homo sapiens, UniProt Q6ZN32 1-361).
T9 sequence: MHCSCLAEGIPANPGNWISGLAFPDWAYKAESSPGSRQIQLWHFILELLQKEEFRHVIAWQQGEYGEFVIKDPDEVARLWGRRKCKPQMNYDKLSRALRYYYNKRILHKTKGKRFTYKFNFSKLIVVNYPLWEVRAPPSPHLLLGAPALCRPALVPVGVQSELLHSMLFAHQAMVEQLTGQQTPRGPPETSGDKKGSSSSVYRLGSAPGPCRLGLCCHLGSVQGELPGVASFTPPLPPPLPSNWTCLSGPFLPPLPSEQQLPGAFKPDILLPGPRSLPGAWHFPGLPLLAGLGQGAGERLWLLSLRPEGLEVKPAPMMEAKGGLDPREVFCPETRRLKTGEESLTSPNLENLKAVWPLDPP
Conditions: protein: recombinant; tags: N-terminal GST; dsDNA, one strand shown. A digest of the protocol:
as §1

Assay [15] concerns the target T10, ETS2 (Homo sapiens, UniProt P15036 1-469).
T10 sequence: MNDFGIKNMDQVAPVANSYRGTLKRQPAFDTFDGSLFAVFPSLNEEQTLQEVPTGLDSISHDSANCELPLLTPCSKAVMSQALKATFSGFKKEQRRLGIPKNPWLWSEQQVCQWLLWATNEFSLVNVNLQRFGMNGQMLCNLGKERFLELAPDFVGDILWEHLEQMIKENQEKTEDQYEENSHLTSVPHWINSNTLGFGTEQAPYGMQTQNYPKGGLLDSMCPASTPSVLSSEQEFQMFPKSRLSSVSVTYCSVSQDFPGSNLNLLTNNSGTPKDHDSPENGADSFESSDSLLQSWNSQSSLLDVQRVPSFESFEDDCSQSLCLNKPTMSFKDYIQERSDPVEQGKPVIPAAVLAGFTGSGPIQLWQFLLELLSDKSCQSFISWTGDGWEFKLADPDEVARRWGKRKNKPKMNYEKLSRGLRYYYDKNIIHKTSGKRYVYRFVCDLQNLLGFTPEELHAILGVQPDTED
The conditions noted are these: protein: recombinant; tags: N-terminal GST; dsDNA, one strand shown. A digest of the protocol: as §1

Sequence of HSF1 (Q00613 whole entry): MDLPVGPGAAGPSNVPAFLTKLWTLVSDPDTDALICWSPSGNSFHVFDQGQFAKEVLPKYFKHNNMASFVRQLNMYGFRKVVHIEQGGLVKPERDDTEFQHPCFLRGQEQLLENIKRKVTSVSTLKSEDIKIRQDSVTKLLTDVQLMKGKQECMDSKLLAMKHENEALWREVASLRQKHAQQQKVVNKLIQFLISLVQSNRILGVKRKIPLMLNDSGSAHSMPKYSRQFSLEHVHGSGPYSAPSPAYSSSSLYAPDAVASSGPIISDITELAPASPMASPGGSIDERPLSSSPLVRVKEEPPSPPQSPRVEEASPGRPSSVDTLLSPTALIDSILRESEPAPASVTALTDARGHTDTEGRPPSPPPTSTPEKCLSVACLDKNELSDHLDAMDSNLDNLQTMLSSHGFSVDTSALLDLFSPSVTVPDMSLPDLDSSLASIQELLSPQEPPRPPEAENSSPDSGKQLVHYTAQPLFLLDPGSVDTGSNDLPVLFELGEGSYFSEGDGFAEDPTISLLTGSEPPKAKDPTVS
Sequence of ELF1 (P32519 whole entry): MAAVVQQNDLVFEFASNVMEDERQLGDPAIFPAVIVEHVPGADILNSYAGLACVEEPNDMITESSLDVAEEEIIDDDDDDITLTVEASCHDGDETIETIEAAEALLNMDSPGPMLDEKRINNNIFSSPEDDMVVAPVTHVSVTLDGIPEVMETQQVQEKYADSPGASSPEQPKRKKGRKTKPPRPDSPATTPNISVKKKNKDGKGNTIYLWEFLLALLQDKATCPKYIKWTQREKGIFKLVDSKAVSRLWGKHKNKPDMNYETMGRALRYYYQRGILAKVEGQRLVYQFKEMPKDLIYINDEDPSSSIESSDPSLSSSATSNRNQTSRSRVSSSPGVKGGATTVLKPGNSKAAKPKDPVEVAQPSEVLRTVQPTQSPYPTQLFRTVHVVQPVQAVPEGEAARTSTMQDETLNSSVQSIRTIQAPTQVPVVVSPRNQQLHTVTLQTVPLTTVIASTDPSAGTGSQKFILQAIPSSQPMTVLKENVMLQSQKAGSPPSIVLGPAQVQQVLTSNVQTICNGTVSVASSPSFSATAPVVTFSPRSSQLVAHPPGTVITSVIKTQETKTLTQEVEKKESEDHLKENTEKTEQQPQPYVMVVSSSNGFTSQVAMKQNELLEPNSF
Sequence of ELF4 (Q99607 whole entry): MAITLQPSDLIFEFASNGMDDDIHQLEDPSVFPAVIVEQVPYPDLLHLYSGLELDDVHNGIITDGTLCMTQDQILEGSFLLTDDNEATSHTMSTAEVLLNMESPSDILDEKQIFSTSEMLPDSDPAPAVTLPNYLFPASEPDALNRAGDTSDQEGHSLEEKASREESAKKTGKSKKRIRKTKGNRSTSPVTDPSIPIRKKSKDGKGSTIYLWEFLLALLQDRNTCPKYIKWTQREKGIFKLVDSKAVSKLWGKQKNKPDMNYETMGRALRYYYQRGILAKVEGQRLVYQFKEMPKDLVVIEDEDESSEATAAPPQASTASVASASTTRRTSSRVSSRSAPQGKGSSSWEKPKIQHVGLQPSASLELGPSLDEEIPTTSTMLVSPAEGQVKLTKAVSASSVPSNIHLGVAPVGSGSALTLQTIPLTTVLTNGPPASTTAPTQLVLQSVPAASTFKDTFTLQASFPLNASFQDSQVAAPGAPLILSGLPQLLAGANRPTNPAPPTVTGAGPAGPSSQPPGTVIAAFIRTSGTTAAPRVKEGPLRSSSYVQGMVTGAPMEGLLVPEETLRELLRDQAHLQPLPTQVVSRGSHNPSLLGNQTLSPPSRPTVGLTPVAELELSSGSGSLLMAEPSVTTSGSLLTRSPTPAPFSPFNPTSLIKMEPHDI
Sequence of SPIB (Q01892 whole entry): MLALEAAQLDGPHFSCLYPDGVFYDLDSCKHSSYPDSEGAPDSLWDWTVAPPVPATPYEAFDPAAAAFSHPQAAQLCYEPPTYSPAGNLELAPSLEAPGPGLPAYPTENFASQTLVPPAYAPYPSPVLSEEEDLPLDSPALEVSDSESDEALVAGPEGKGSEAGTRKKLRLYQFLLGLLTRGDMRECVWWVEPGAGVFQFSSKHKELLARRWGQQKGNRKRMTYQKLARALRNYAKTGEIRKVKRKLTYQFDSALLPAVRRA

Regarding GTGGAA, the binding signal in assay [1] was 1.15 fold enrichment (6-mer frequency, TF over GST control); in assay [2], 1.23 fold enrichment (6-mer frequency, TF over GST control); in assay [3], 1.02 fold enrichment (6-mer frequency, TF over GST control); in [4], 1.06 fold enrichment (6-mer frequency, TF over GST control); in assay [5], 1.02 fold enrichment (6-mer frequency, TF over GST control).

As to AGAGAA, in assay [2], the binding signal is 1.36 fold enrichment (6-mer frequency, TF over GST control).

As for AACCGA, the binding signal was 1.02 fold enrichment (6-mer frequency, TF over GST control) in assay [6]; 1.04 fold enrichment (6-mer frequency, TF over GST control) in [7]; 1.03 fold enrichment (6-mer frequency, TF over GST control) in assay [8]; 1.01 fold enrichment (6-mer frequency, TF over GST control) in [9]; 1.04 fold enrichment (6-mer frequency, TF over GST control) in assay [2]; 1.09 fold enrichment (6-mer frequency, TF over GST control) in assay [3]. Also, the binding signal is 1.02 fold enrichment (6-mer frequency, TF over GST control) in assay [10]; 1.13 fold enrichment (6-mer frequency, TF over GST control) in assay [11]; 1.04 fold enrichment (6-mer frequency, TF over GST control) in assay [12]; 1 fold enrichment (6-mer frequency, TF over GST control) in [13]; 1.07 fold enrichment (6-mer frequency, TF over GST control) in assay [14]; 1.03 fold enrichment (6-mer frequency, TF over GST control) in assay [15].
